Test results from PubChem BioAssay.
Calls of active or inactive are those of the source.

What was measured:
[1] = tested on: PRMT1 (protein arginine N-methyltransferase 1); experiment: small molecules binding arginine methyltransferase PRMT1 – biochemical, small-molecule microarray, 635 nm fluorescence, primary screen (AID 1088); conditions: higher = more signal;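 also: binding of Prmt1 protein to compounds spotted on small-molecule microarray slides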
[2] = growth effects on S. cerevisiae YJM789 – YJM789 clinical isolate, OD600, 24 h, basal, primary screen (AID 1089); conditions: higher = more signal, called active from +8 up or from −8 down;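 also: growth of clinical yeast isolate S. cerevisiae YJM 789 seeded 1000 cells per well; test concentration not given here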
[3] = S. pombe growth modifiers, basal conditions – strain 972, OD600, 24 h, no modulator, primary screen (AID 1090);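 also: basal condition with compound alone and no growth modifier present; test concentration not given here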; conditions: S. pombe 972 growth, higher = more signal, called active from +8 up or from −8 down
[4] = budding yeast growth modifiers under rapamycin – strain BY4716, OD600, 96 h, primary screen (AID 1091); also: test concentration not given here; conditions: S. cerevisiae BY4716 + rapamycin, higher = more signal, called active from +8 up or from −8 down
[5] = target: Torsin-1A-interacting protein 2 (Homo sapiens) (UniProt Q8NFQ8); experiment: small molecules binding lysate-expressed LULL1 – cell lysate, human LULL1 lysate, 635/667 nm fluorescence, primary screen (AID 1092); conditions: small-molecule microarray, hLULL1 lysate binding, 635 nm fluorescence; higher = more signal;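 also: probe is lysate of COS7 cells overexpressing human LULL1; score merges per-feature 667 nm fluorescence with signal-to-noise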
Sequence of Torsin-1A-interacting protein 2 (Homo sapiens) (Q8NFQ8 whole entry, looked up): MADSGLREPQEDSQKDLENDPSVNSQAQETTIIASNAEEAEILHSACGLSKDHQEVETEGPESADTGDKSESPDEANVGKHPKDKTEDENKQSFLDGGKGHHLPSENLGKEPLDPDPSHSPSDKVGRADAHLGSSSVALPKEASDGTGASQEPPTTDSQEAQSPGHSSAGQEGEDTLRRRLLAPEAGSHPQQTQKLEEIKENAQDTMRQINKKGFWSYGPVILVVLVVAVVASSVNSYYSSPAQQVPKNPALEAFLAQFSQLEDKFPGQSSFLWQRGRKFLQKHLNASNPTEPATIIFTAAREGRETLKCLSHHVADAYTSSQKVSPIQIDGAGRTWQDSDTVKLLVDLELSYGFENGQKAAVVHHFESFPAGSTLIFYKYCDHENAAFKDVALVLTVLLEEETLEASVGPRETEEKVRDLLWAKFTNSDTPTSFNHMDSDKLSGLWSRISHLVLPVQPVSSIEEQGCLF

[6] = optical density change of DRC41 E. coli – strain DRC41, OD650, 24 h, E. coli filamentation project, primary screen (AID 1093);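 also: MC1000 strain lacking acrAB efflux and sulA so SOS filamentation is blocked; test concentration not given here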; conditions: E. coli DRC41 growth, higher = more signal, called active from +8 up or from −8 down
[7] = probe aLefty2 binding to arrayed compounds – biochemical, biotinylated probe, 635/667 nm fluorescence, primary screen (AID 1094); conditions: small-molecule microarray, higher = more signal;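 also: score merges spot fluorescence near 667 nm with spot signal-to-noise ratio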
[8] = tested on: Noggin (protein binding on small-molecule microarray); experiment: small molecules binding Noggin protein – biochemical, 635/667 nm fluorescence, primary screen (AID 1095); conditions: 635 nm fluorescence, higher = more signal;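 also: score merges 667 nm feature fluorescence with signal to noise over triplicate slides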
[9] = target: Neurogenic locus notch homolog protein 3 (Homo sapiens) (UniProt Q9UM47); experiment: small molecules binding NOTCH3 protein – biochemical, 635/667 nm fluorescence, primary screen (AID 1096); conditions: small-molecule microarray, 635 nm fluorescence, higher = more signal
Sequence of Neurogenic locus notch homolog protein 3 (Homo sapiens) (Q9UM47 whole entry, looked up): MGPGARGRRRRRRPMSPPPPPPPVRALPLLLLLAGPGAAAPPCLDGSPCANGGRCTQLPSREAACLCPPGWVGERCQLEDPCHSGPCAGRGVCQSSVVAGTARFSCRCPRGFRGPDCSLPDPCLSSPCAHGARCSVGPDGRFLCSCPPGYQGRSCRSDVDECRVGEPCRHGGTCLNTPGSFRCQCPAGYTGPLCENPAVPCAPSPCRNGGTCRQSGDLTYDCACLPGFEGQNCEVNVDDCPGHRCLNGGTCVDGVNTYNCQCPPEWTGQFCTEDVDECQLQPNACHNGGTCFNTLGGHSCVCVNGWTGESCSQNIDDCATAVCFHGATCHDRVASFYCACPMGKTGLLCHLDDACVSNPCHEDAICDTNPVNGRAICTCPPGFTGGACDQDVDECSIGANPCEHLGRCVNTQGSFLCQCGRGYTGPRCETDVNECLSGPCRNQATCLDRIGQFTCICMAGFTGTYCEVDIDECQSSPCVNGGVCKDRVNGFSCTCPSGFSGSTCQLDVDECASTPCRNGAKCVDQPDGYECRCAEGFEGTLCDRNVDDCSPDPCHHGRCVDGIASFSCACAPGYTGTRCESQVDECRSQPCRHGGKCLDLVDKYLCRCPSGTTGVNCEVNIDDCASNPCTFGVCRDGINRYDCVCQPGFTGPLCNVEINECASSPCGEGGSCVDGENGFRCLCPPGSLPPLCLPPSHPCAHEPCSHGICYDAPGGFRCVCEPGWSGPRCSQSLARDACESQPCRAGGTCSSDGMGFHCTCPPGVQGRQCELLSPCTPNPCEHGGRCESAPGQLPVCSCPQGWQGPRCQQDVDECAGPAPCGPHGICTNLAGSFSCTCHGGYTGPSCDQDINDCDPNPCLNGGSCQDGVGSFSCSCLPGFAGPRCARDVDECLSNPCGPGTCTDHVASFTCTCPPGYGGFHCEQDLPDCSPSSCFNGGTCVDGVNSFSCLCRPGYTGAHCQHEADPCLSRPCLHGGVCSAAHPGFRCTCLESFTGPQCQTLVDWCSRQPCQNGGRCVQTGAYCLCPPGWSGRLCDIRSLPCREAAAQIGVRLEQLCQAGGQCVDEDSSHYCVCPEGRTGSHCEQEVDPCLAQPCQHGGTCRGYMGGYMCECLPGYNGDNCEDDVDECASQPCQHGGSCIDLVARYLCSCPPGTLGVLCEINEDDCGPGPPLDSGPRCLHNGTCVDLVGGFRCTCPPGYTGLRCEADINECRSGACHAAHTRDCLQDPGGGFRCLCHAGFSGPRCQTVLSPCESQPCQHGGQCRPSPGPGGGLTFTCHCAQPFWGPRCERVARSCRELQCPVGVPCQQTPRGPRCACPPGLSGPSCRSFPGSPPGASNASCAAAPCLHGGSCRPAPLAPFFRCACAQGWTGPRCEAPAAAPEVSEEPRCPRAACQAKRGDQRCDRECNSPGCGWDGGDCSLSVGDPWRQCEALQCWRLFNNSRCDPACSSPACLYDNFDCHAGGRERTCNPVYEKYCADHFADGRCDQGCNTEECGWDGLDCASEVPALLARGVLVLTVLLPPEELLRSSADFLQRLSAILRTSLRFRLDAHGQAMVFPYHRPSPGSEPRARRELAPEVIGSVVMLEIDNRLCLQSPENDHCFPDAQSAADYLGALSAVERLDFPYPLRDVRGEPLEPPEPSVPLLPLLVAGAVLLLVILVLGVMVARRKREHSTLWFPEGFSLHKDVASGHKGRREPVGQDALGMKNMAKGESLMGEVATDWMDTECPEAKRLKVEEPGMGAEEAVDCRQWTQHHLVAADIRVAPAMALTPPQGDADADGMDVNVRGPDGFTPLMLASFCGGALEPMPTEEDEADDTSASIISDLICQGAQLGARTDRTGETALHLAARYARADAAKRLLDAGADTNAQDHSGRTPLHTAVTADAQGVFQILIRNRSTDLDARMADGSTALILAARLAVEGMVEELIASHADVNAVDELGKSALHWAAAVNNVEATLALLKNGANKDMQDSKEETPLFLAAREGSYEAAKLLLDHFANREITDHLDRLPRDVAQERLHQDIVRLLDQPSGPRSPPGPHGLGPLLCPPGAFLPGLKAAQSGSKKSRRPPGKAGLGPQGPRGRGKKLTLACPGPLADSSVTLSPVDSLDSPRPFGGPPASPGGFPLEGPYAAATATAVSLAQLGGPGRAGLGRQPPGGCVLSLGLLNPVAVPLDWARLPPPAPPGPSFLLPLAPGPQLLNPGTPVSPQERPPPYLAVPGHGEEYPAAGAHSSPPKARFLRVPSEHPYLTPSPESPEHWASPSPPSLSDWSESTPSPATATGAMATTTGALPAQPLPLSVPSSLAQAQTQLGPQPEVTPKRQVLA

[10] = probe aEGFR binding to arrayed compounds – biochemical, biotinylated probe, 635/667 nm fluorescence, primary screen (AID 1097); conditions: small-molecule microarray, higher = more signal;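 also: probe is a biotinylated anti-EGFR antibody binding compounds printed on slides; score combines fluorescence near 667 nm and signal to noise of each spot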
[11] = tested on: Plasmodium falciparum Sir2 (PF13_0152, Sir2A); experiment: Plasmodium falciparum Sir2A binding compounds – biochemical, small-molecule microarray, 635 nm fluorescence, primary screen (AID 1098); conditions: fluorescence 635 nm, higher = more signal;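 also: score merges spot fluorescence intensity with its signal-to-noise ratio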
[12] = probe aDKK1 binding to arrayed compounds – biochemical, biotinylated probe, 635/667 nm fluorescence, primary screen (AID 1099); conditions: small-molecule microarray, higher = more signal;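 also: score merges 667nm spot fluorescence with signal to noise across triplicate slides; reference of the scale not given here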
[13] = probe aCHRDL2 binding to arrayed compounds – biochemical, biotinylated probe, 635/667 nm fluorescence, primary screen (AID 1100); conditions: small-molecule microarray, higher = more signal
[14] = change in splice reporter luminescence, either direction, cell-based, HEK293, spliceosome inhibition project, primary screen (AID 1101); conditions: HEK293 splicing luciferase reporter, 24 h, higher = more signal, called active from +8 up or from −8 down;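 also: HEK293 cells carrying a splicing-competent luciferase reporter gene; test concentration not given here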
[15] = target: Fibroblast growth factor 10 (Homo sapiens) (UniProt O15520); experiment: compounds binding fibroblast growth factor 10 – biochemical, small-molecule microarray, 635 nm fluorescence, primary screen (AID 1102); conditions: FGF10 binding, fluorescence 635 nm, higher = more signal
Sequence of Fibroblast growth factor 10 (Homo sapiens) (O15520 whole entry, looked up): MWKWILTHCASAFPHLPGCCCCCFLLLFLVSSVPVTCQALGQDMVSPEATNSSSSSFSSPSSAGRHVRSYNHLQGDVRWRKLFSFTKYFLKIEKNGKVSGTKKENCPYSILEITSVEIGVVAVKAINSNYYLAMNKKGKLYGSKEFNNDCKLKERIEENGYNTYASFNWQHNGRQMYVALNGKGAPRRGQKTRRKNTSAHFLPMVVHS

[16] = tested on: glycogen synthase kinase-3 (GSK3A per assay name; protocol says GSK3B); experiment: compounds binding glycogen synthase kinase-3 – biochemical, small-molecule microarray, 635 nm fluorescence, GSK3A, primary screen (AID 1103); conditions: fluorescence 635 nm, higher = more signal; also: the record names both GSK3A and GSK3B
[17] = target: Epidermal growth factor receptor (Homo sapiens) (UniProt P00533); experiment: compounds binding epidermal growth factor receptor – biochemical, small-molecule microarray, 635 nm fluorescence, primary screen (AID 1104); conditions: EGFR binding, higher = more signal;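 also: score merges 667 nm emission intensity with spot signal to noise over triplicate slides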
Sequence of Epidermal growth factor receptor (Homo sapiens) (P00533 whole entry, looked up): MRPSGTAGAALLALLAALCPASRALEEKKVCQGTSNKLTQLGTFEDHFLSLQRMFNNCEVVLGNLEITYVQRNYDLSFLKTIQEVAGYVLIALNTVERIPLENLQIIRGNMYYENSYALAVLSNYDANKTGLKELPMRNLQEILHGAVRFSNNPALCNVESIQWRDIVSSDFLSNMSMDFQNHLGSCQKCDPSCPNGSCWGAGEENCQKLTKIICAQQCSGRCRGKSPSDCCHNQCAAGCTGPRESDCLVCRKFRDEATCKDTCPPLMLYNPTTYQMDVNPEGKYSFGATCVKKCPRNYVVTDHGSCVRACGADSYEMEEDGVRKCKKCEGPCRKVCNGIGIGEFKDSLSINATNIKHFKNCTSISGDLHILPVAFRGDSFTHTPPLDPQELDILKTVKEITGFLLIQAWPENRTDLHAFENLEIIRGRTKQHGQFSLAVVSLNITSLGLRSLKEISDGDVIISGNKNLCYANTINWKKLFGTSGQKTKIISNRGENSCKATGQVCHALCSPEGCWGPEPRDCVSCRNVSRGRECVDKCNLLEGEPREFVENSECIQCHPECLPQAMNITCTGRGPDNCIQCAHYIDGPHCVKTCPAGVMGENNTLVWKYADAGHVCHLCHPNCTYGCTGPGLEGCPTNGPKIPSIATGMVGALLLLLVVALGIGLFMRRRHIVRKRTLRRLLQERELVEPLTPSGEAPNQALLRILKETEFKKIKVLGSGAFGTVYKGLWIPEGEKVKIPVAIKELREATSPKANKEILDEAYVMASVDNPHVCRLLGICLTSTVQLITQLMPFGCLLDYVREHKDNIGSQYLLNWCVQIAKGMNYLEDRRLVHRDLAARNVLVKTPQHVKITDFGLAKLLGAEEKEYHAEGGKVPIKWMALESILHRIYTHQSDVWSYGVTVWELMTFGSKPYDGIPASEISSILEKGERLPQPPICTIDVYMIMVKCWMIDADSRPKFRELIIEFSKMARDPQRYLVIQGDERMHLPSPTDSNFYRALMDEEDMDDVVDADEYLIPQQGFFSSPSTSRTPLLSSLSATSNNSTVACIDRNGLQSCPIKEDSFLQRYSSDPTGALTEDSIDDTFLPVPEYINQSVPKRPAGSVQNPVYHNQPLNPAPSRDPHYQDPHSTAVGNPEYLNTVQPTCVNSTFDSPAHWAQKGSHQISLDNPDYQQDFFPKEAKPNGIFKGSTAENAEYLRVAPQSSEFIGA

[18] = target: Follistatin-related protein 3 (Homo sapiens) (UniProt O95633); experiment: compounds binding follistatin-related protein 3 – biochemical, small-molecule microarray, 635 nm fluorescence, primary screen (AID 1105); conditions: FSTL3 binding, higher = more signal;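 also: score merges emission near 667 nm and signal to noise per printed spot across three slides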
Sequence of Follistatin-related protein 3 (Homo sapiens) (O95633 whole entry, looked up): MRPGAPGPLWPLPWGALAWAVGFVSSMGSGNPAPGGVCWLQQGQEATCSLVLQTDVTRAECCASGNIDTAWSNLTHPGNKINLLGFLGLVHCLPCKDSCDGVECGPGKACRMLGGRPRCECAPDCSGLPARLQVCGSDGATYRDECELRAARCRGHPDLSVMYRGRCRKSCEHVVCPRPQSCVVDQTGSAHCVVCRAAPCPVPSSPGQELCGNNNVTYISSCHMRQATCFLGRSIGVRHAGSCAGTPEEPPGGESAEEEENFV

[19] = target: Dickkopf-related protein 1 (Homo sapiens) (UniProt O94907); experiment: small molecules binding DKK1 protein – biochemical, small-molecule microarray, 635 nm fluorescence scan, primary screen (AID 1106); conditions: higher = more signal;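 also: score merges emission near 667 nm with signal to noise over three replicate slides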
Sequence of Dickkopf-related protein 1 (Homo sapiens) (O94907 whole entry, looked up): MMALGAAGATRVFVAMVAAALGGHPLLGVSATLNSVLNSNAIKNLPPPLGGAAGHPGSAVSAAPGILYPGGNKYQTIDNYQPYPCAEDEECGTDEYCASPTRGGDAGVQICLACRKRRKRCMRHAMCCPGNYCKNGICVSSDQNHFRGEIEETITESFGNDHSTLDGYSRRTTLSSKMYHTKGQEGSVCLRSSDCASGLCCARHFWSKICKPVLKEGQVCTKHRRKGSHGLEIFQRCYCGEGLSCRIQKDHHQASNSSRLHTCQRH

[20] = tested on: Inhibin beta A chain (activin A); experiment: small molecules binding activin A – biochemical, small-molecule microarray, 635 nm fluorescence scan, primary screen (AID 1107); conditions: INHBA, higher = more signal;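 also: mouse activin A protein probed at 4.33 µg/mL on printed slides; score merges bound-protein fluorescence near 667 nm with spot signal-to-noise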

| SMILES | composite z-score [1] | z-score [2] | z-score [3] | z-score [4] | composite z-score [5] | z-score [6] | composite z-score [7] | composite z-score [8] | composite z-score [9] | composite z-score [10] | composite z-score [11] | composite z-score [12] | composite z-score [13] | z-score [14] | composite z-score [15] | composite z-score [16] | composite z-score [17] | composite z-score [18] | composite z-score [19] | composite z-score [20] |
| --- | --- | --- | --- | --- | --- | --- | --- | --- | --- | --- | --- | --- | --- | --- | --- | --- | --- | --- | --- | --- |
| CO[C@H]1O[C@H](CO)[C@@H](OC(=O)Nc2ccc3c(c2)OCO3)[C@H](OC(=O)Nc2ccccc2-c2ccccc2)[C@H]1OC(=O)Nc1ccccc1-c1ccccc1 | 1.54 | 2.5 (inactive) | 2.11 (inactive) | 2.28 (inactive) | 3.35 | 0.566 (inactive) | 0.0164 | 0.546 | 0.624 | 0.29 | 0.977 | 0.446 | 0.591 | 0.617 (inactive) | 1.03 | 1.31 | -0.294 | 0.398 | -0.0521 | 0.411 |
| CC(C)(C)N1CC=CC23O[C@@H]4/C=C\CCCOC(=O)C4[C@H]2C(=O)N(CCCO)[C@@H]3C1=O (stereo not given in full) | 0.477 | -1.01 (inactive) | 0.0214 (inactive) | -0.766 (inactive) | 1.11 | -0.282 (inactive) | -0.279 | -0.877 | 0.0017 | -0.129 | 1.18 | -0.396 | -0.006 | 0.539 (inactive) | -0.795 | -0.416 | -1.33 | -0.996 | -1.07 | 0.076 |
| CN(C)CCCNC(=O)[C@@]1(C)c2ccccc2C(=O)N(Cc2ccc(OC(F)(F)F)cc2)[C@H]1c1ccc(CO)cc1 | 1.21 | -1.7 (inactive) | -1.93 (inactive) | -1.42 (inactive) | 1.53 | 0.649 (inactive) | 0.0239 | -0.552 | -0.0992 | -0.229 | 1.33 | -0.0469 | 0.63 | 0.399 (inactive) | -0.365 | -0.417 | -0.786 | -0.811 | -0.912 | 0.462 |
| COCCn1c(C(=O)N(C)C)cc2c1C[C@H]1CN(C(=O)c3ccccc3)[C@@](Cc3ccc(OC)cc3)(C(=O)OC)[C@@H]21 | -0.325 | 1.15 (inactive) | 1.82 (inactive) | 2.03 (inactive) | 3.31 | -0.332 (inactive) | 0.43 | -0.465 | 1.1 | 0.0634 | 0.816 | 0.785 | 1.34 | -0.346 (inactive) | 0.26 | 0.22 | 0.0351 | 0.324 | -0.745 | 1.21 |
| C=C(COC)/C(=C/C[C@H](OC(C)=O)c1ccccc1OCCO)c1cc(C(=O)OC)ccc1OC | 1.48 | 0.909 (inactive) | -0.662 (inactive) | -0.16 (inactive) | 1.76 | 0.952 (inactive) | -0.0928 | 0.485 | 0.372 | -0.0815 | 0.989 | -0.103 | -0.0952 | -0.907 (inactive) | 1.05 | 0.196 | -0.607 | 0.186 | 0.189 | 0.289 |
| NC(=O)N1C(=O)C2C(C1=O)C1C=C(CCCO)C2C(c2ccc(CN3CCCC3)cc2)N1Cc1cc2c(cc1Br)OCO2 (stereo not given) | 0.964 | -2.23 (inactive) | -0.251 (inactive) | -0.665 (inactive) | 0.835 | 0.181 (inactive) | -0.128 | 0.208 | -0.788 | -0.211 | -0.0167 | -0.204 | 0.228 | 0.343 (inactive) | 0.325 | 0.177 | -0.287 | -0.0816 | 0.388 | 0.45 |
| CCOC(=O)C1=C[C@@H](C(C)(C)C)N(S(=O)(=O)c2ccc(C)cc2)[C@H]1c1ccc(C#N)cc1 | 1.56 | 0.3 (inactive) | 2.17 (inactive) | 1.75 (inactive) | 2.88 | 0.0374 (inactive) | 0.419 | 0.198 | 1.01 | 0.126 | 0.895 | 0.328 | 0.113 | -0.385 (inactive) | 0.933 | 1.11 | 0.658 | 1.09 | 0.512 | 0.712 |
| C=CC[C@@]1(C(=O)N(C)C)N=C(c2ccc(OCCCO)cc2)O[C@@H]1c1ccccc1CN=[N+]=[N-] | 1.55 | -0.127 (inactive) | -0.0815 (inactive) | -0.64 (inactive) | 3.33 | 1.42 (inactive) | 0.264 | 1.77 | 1.07 | 0.538 | 0.964 | 1.19 | 1.13 | -0.475 (inactive) | 1.42 | 1.33 | 0.493 | 1.38 | 0.488 | 1.23 |
| COC(=O)[C@@]1(Cc2ccccc2)[C@H]2c3cc(C(=O)N(C)C)n(Cc4ccc(S(C)(=O)=O)cc4)c3C[C@H]2CN1C(=O)c1ccccc1 | -0.541 | 0.407 (inactive) | 0.279 (inactive) | 0.654 (inactive) | 3.51 | -1.59 (inactive) | 0.384 | -0.415 | 1.11 | 0.211 | 0.308 | 1.1 | 1.22 | 0.376 (inactive) | 0.648 | 0.0903 | -0.366 | -0.0624 | -0.618 | 0.749 |
| CCCCCCc1nc(-c2ccc(-c3ccc(Cl)c(Cl)c3)o2)cc2c1[Si](C(C)C)(C(C)C)OC2 | -0.849 | -0.625 (inactive) | -7.54 (inactive) | 3.66 (inactive) | 0.582 | 0.66 (inactive) | -0.159 | -0.561 | -0.453 | -0.257 | -0.143 | -0.269 | 0.207 | -2.26 (inactive) | -1.31 | -1.22 | -1.01 | -0.816 | -0.793 | 0.522 |
